Measured values reported in PubChem BioAssay AID1159580 (chemical genetic matrix, 2015).
“And” between values parts separate entries of the source, which are not always exact repeats. Identical values can stand only once. The campaign covered roughly 5,500 compounds. About 2,000 (36%) were called active. Roughly 18% stayed inconclusive and do not appear here. Cut-off read from the data, not from the text of the source: active = normalized growth mostly below about 0.91 (no sharp cut-off); inconclusive = no clear call, values can overlap the other calls; inactive = mostly above about 0.92. This is one part of the list.

Assay: chemical genetic growth profiling, strain panel (AID 1159580);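 note: tested at 20 µM; growth read once vehicle control cultures reached saturation at 30 °C; 1 = growth at the plate median or of vehicle wells; lower values mean less growth of the strain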
Conditions: S. cerevisiae deletion strains, growth OD

Measured: normalized growth

OCC(O)CN1CCN(c2ccccc2)CC1 (stereo unspecified)
inactive: locus YAL013W, strain DEP1, hits give low values 0.995 | locus YAL021C, strain ccr4, hits give low values 0.923 | locus YAL026C, strain drs2, hits give low values 0.982 | locus YAL030W, strain snc1, hits give low values 0.996 | locus YBL061C, strain skt5, hits give low values 0.989 | locus YBR009C, strain hhf1, hits give low values 1 | locus YBR021W, strain FUR4, hits give low values 0.972 | locus YBR023C, strain chs3, hits give low values 0.997 | locus YBR171W, strain sec66, hits give low values 0.968 | locus YBR229C, strain ROT2, hits give low values 0.984 | locus YBR231C, strain swc5, hits give low values 0.999 | locus YBR279W, strain paf1, hits give low values 0.974 | locus YCL011C, strain gbp2, hits give low values 0.977 | locus YCL016C, strain dcc1, hits give low values 0.988 | locus YCL029C, strain bik1, hits give low values 0.978 | locus YCL061C, strain MRC1, hits give low values 0.973 | locus YCL069W, strain vba3, hits give low values 0.989 | locus YCR088W, strain abp1, hits give low values 0.98 | locus YDL005C, strain med2, hits give low values 0.963 | locus YDL035C, strain GPR1, hits give low values 1.02 | locus YDL040C, strain nat1, hits give low values 0.979 | locus YDL074C, strain BRE1, hits give low values 0.984 | locus YDL101C, strain DUN1, hits give low values 0.984 | locus YDL134C, strain PPH21, hits give low values 0.991 | locus YDL185W, strain tfp1, hits give low values 0.99 | locus YDL192W, strain arf1, hits give low values 0.995 | locus YDR001C, strain nth1, hits give low values 0.98 | locus YDR069C, strain doa4, hits give low values 0.982 | locus YDR101C, strain arx1, hits give low values 0.965 | locus YDR137W, strain rgp1, hits give low values 0.95 | locus YDR150W, strain NUM1, hits give low values 1 | locus YDR159W, strain sac3, hits give low values 1.01 | locus YDR162C, strain NBP2, hits give low values 1.01 | locus YDR195W, strain ref2 0.967 | locus YDR297W, strain sur2, hits give low values 0.982 | locus YDR318W, strain mcm21, hits give low values 0.989 | locus YDR334W, strain swr1, hits give low values 0.945 | locus YDR335W, strain msn5, hits give low values 0.978 | locus YDR388W, hits give low values 0.991 | locus YDR392W, strain spt3, hits give low values 0.931 | locus YDR502C, strain sam2, hits give low values 0.995 | locus YEL003W, strain gim4, hits give low values 0.938 | locus YEL037C, strain rad23, hits give low values 0.986 | locus YEL061C, strain CIN8 (second series), hits give low values 0.985 | locus YEL061C, strain CIN8, hits give low values 1 | locus YER015W, strain faa2, hits give low values 1 | locus YER016W, strain bim1, hits give low values 0.991 | locus YER110C, hits give low values 0.988 | locus YER111C, strain swi4, hits give low values 0.983 | locus YER155C, strain BEM2 (second series), hits give low values 1 | locus YER155C, strain BEM2, hits give low values 0.977 | locus YER167W, strain BCK2, hits give low values 1.01 | locus YGL078C, strain dbp3, hits give low values 0.991 | locus YGL086W, strain mad1, hits give low values 0.998 | locus YGL167C, strain pmr1, hits give low values 0.998 | locus YGL173C, strain kem1, hits give low values 0.978 | locus YGL227W, strain vid30, hits give low values 0.985 | locus YGL240W, strain doc1, hits give low values 1.01 | locus YGL248W, strain PDE1, hits give low values 0.975 | locus YGL253W, strain hxk2, hits give low values 0.993 | locus YGR078C, strain PAC10, hits give low values 0.99 | locus YGR135W, strain pre9, hits give low values 0.98 | locus YGR229C, strain SMI1, hits give low values 1.01 | locus YGR252W, strain gcn5, hits give low values 1.08 | locus YHR013C, strain ard1, hits give low values 0.953 | locus YHR027C, strain rpn1, hits give low values 0.984 | locus YHR030C, strain SLT2, hits give low values 0.991 and 0.969 | locus YHR079C, strain IRE1 (second series), hits give low values 0.991 | locus YHR079C, strain IRE1, hits give low values 0.965 | locus YHR094C, strain hxt1, hits give low values 0.992 | locus YHR129C, strain ARP1, hits give low values 0.985 | locus YHR142W, strain chs7, hits give low values 0.932 | locus YHR200W, strain rpn10, hits give low values 0.993 | locus YIL066C, strain RNR3, hits give low values 1 | locus YIL073C, strain SPO22, hits give low values 1.03 | locus YIL125W, strain kgd1, hits give low values 1 | locus YIR030C, strain dcg1, hits give low values 0.988 | locus YJL092W, strain hpr5, hits give low values 0.965 | locus YJL095W, strain BCK1 (second series), hits give low values 0.989 | locus YJL095W, strain BCK1, hits give low values 0.981 and 0.975 | locus YJL115W, strain asf1, hits give low values 0.965 | locus YJL129C, strain trk1, hits give low values 0.957 | locus YJL134W, strain LCB3, hits give low values 0.988 | locus YJL154C, strain vps35, hits give low values 0.983 | locus YJL164C, strain tpk1, hits give low values 0.966 | locus YJL166W, strain qcr8, hits give low values 1 | locus YJL168C, strain set2, hits give low values 0.983 | locus YJL187C, strain SWE1 (second series), hits give low values 0.988 | locus YJL187C, strain SWE1, hits give low values 0.981 | locus YJR043C, strain POL32, hits give low values 0.977 | locus YJR066W, strain TOR1, hits give low values 0.908
